{"source": "PubChem BioAssay AID431", "about": "(Sanford-Burnham Center for Chemical Genomics, 2006)", "note": "The campaign covered roughly 63,000 compounds. About 1,100 (1.7%) were called active. What follows is part of a selection rich in actives, with near analogues and random picks from the rest. Entries with a potency or affinity are not part of this list. A number with no mark means an inactive call.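 Rule for the calls: active = compounds whose percent cytotoxicity in the single-dose primary screen, scaled between solvent and toxic-drug controls, exceeds 50; inactive = the rest.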", "data": [{"test": "viability loss of HPDE-C7K cells – cell-based, fluorescence, HTS, primary screen (AID 431);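 note: 0% = DMSO solvent wells and 100% = doxorubicin-treated wells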", "conditions": "HPDE-C7K KRASV12 cells, Alamar Blue viability, 48 h; at 10 µM; stronger effect = higher value", "values": [{"smiles": "O=C(Cn1nnc(-c2ccc3c(c2)OCO3)n1)NCc1ccco1", "cytotoxicity": "-12.9%"}, {"smiles": "CCn1c(SCC(=O)Nc2nc3ccccc3s2)nnc1-c1ccc(OC)cc1", "cytotoxicity": "78.6% (active)"}, {"smiles": "CCN1CCN(c2ncc(C(=O)Nc3ccccc3C(=O)OC)c3ccccc23)CC1", "cytotoxicity": "40.3%"}, {"smiles": "CCOc1ccccc1NC(=O)CN(c1cc(C)cc(C)c1)S(=O)(=O)c1c(C)noc1C", "cytotoxicity": "-9.2%"}, {"smiles": "CCSC1=C(C#N)C(c2ccccc2OC)CC(=O)N1", "note": "(stereo unspecified)", "cytotoxicity": "-0.5%"}, {"smiles": "O=S1(=O)CC(O)C(N2CCC(c3ccccc3)CC2)C1", "note": "(stereo unspecified)", "cytotoxicity": "-1.5%"}, {"smiles": "O=C(Nc1ncc(Cc2ccccc2)s1)c1cccs1", "cytotoxicity": "4.6%"}, {"smiles": "Cc1nc(C)c(-c2csc(NCc3ccco3)n2)s1", "cytotoxicity": "-14.9%"}, {"smiles": "CCOC(=O)C1CCCN(CCC(C)c2ccccc2)C1", "note": "(stereo unspecified)", "cytotoxicity": "20.5%"}, {"smiles": "CN1CCN(c2nc(-c3ccccc3)nc3c2oc2ccccc23)CC1", "cytotoxicity": "24.2%"}, {"smiles": "Cc1cc2ccccc2c(=O)[nH]1", "cytotoxicity": "3%"}, {"smiles": "O=C(c1noc2c1CCCC2)N1CCN(C(c2ccccc2)c2ccccc2)CC1", "cytotoxicity": "2.5%"}, {"smiles": "COc1cccc(Oc2nnnn2-c2ccccc2)c1", "cytotoxicity": "-16.1%"}, {"smiles": "O=C(c1c(Cl)nc2sccn12)N1CCN(c2cccc(Cl)c2)CC1", "cytotoxicity": "64.5% (active)"}, {"smiles": "COc1ccc(C2CC(c3cc(Br)ccc3F)n3nnnc3N2)cc1", "note": "(stereo unspecified)", "cytotoxicity": "1.9%"}, {"smiles": "COc1ccc(S(=O)(=O)N(CC(=O)O)Cc2ccccc2)cc1OC", "cytotoxicity": "1.8%"}, {"smiles": "COCCn1c(SC(C)C(=O)Nc2ccc3c(c2)OCCO3)nc2ccccc2c1=O", "note": "(stereo unspecified)", "cytotoxicity": "-20.1%"}, {"smiles": "COc1cc(-c2nc3cnccc3n2C)cc(OC)c1OC", "cytotoxicity": "-11.3%"}, {"smiles": "CCOC(=O)c1sc2nc(CSc3nc4ccccc4n3CC)[nH]c(=O)c2c1C", "cytotoxicity": "-11.3%"}, {"smiles": "CN(CCc1ccccn1)C(=O)CCNC(=O)Cn1cnc2ccccc2c1=O", "cytotoxicity": "-9.4%"}, {"smiles": "CCOC(=O)N1CCN(C(=O)CCn2nc(-c3ccc(Cl)cc3)ccc2=O)CC1", "cytotoxicity": "-0.1%"}, {"smiles": "O=C(O)c1cccc(S(=O)(=O)N2CCCC2)c1", "cytotoxicity": "-8.3%"}, {"smiles": "COc1ccc(Cl)cc1NC(=O)CN(C(=O)c1ccco1)C1CCCCC1", "cytotoxicity": "4.7%"}, {"smiles": "CC1=CC(C)(C)N2C(=O)C3(C(C#N)=C(N)Oc4cc(C)oc(=O)c43)c3cccc1c32", "note": "(stereo unspecified)", "cytotoxicity": "-4.3%"}, {"smiles": "CC1CCN(C(=O)c2ccc(COc3ccccc3Cl)o2)CC1", "cytotoxicity": "-8.5%"}, {"smiles": "O=C1NCC2=C1C(c1ccc(Br)cc1)Nc1ccccc1N2", "note": "(stereo unspecified)", "cytotoxicity": "-0.1%"}, {"smiles": "CCOc1cccc(C(=O)Nc2ccc(N3CCN(S(C)(=O)=O)CC3)cc2)c1", "cytotoxicity": "-10%"}, {"smiles": "CCCCCn1c(CN2CCCCC2CC)nc2c1c(=O)n(C)c(=O)n2C", "note": "(stereo unspecified)", "cytotoxicity": "8.3%"}, {"smiles": "O=C(NC1CCCCC1)n1c(=O)oc2ccccc21", "cytotoxicity": "-35.5%"}, {"smiles": "Nc1ccc(-c2nc3ccccc3[nH]2)cc1", "cytotoxicity": "-4.1%"}, {"smiles": "c1ccc(CN2CCN(c3ncnc4nc[nH]c34)CC2)cc1", "cytotoxicity": "-3.8%"}, {"smiles": "CCOC(=O)CSC1=C(C#N)C(c2sccc2C)CC(=O)N1", "note": "(stereo unspecified)", "cytotoxicity": "52% (active)"}, {"smiles": "COc1ccc(S(=O)(=O)Nc2cccc(Cl)c2)cc1OC", "cytotoxicity": "9.4%"}, {"smiles": "COc1cc(Cl)c(S(=O)(=O)n2cnc(C)c2)cc1Cl", "cytotoxicity": "4.1%"}, {"smiles": "O=C(COc1nncc2ccccc12)NCCC1=CCCCC1", "cytotoxicity": "-7.1%"}, {"smiles": "O=C(Nc1cc(Cl)ccc1O)c1cc2n(n1)C(C(F)(F)F)CC(c1ccc3c(c1)OCO3)N2", "note": "(stereo unspecified)", "cytotoxicity": "-19.1%"}, {"smiles": "OC1CCCN(Cc2cccc3ccccc23)C1", "note": "(stereo unspecified)", "cytotoxicity": "9.5%"}, {"smiles": "COc1ccccc1C1=NOC(Cn2c(=O)c3c(ncn3C)n(C)c2=O)C1", "note": "(stereo unspecified)", "cytotoxicity": "-17.3%"}, {"smiles": "Cc1cc(S(=O)(=O)N2CCC(NC(=O)C34CC5CC(CC(C5)C3)C4)CC2)ccc1-n1cnnn1", "cytotoxicity": "-5.5%"}, {"smiles": "C=CCN1C(=O)C2C(C(=O)NC)C3C=CC2(O3)C1C(=O)NCc1ccc(OC)cc1", "note": "(stereo unspecified)", "cytotoxicity": "4.1%"}, {"smiles": "CC(C)(C)c1ccc(C(=O)CCCSC2=C(C#N)C(c3ccco3)C3=C(CCCC3=O)N2)cc1", "note": "(stereo unspecified)", "cytotoxicity": "18.5%"}, {"smiles": "O=C(NCC1CCCO1)c1cc2n(n1)C(C(F)(F)F)CC(c1ccc(Br)cc1)N2", "note": "(stereo unspecified)", "cytotoxicity": "6.4%"}, {"smiles": "Cc1c(C(=O)O)[nH]c2c1C(=O)CC(c1ccccc1)C2", "note": "(stereo unspecified)", "cytotoxicity": "-8.9%"}, {"smiles": "CCCCn1nnnc1SCC(=O)Nc1ccc(C)cc1", "cytotoxicity": "-4.8%"}, {"smiles": "Cc1ccc(-c2nc(-c3ccccc3)no2)c(Cl)c1", "cytotoxicity": "-2.7%"}, {"smiles": "C=CCn1c(SCc2csc(C)n2)nc2scc(-c3ccc(C)o3)c2c1=O", "cytotoxicity": "80.2% (active)"}, {"smiles": "COc1ccc(-c2nnc(SCC(=O)N3CCCCC3)o2)cc1OC", "cytotoxicity": "-0.7%"}, {"smiles": "COc1ccc(NC(=O)CSc2nnc(-c3ccco3)n2C)cc1", "cytotoxicity": "0.5%"}, {"smiles": "Cc1nn(C)c(C)c1S(=O)(=O)NC1CCCC1", "cytotoxicity": "-13%"}, {"smiles": "COc1cccc(C2=CC(c3cc(OC)ccc3OC)n3nnnc3N2)c1", "note": "(stereo unspecified)", "cytotoxicity": "65.1% (active)"}, {"smiles": "CCCS(=O)(=O)N1CCCC(C(=O)NCc2ccc3c(c2)OCO3)C1", "note": "(stereo unspecified)", "cytotoxicity": "-6.2%"}, {"smiles": "CC(C)CSc1nc2c(c(=O)[nH]c(=O)n2C)n1CC(O)COc1cccc2ccccc12", "note": "(stereo unspecified)", "cytotoxicity": "63.6% (active)"}, {"smiles": "c1ccc2c(c1)[nH]c1c(N3CCC4(CC3)OCCO4)ncnc12", "cytotoxicity": "23.3%"}, {"smiles": "Cc1ccc2nc(-c3cccc(NC(=O)c4ccco4)c3)[nH]c2c1", "cytotoxicity": "65.5% (active)"}, {"smiles": "O=C(Nc1ccccc1C(=O)N1CCCCCC1)c1cccc(S(=O)(=O)N2CCOCC2)c1", "cytotoxicity": "6.4%"}, {"smiles": "CCc1ccc2c(COn3nnc4ccc(S(=O)(=O)N(C)C)cc43)cc(=O)oc2c1", "cytotoxicity": "62% (active)"}, {"smiles": "COc1ccc(S(=O)(=O)n2nc(OC(=O)c3ccc(C)cc3)cc2N)cc1", "cytotoxicity": "-7.7%"}, {"smiles": "CCOC(=O)c1oc2c(C)c(O)ccc2c(=O)c1-c1nncn1-c1ccccc1", "cytotoxicity": "-6.3%"}, {"smiles": "Cc1nn(Cc2ccc(Cl)cc2Cl)c(C)c1NC(=O)c1nc2n(n1)C(C(F)F)CC(C)N2", "note": "(stereo unspecified)", "cytotoxicity": "9.5%"}, {"smiles": "CCOc1ccc(NS(=O)(=O)c2ccc(SC)cc2)cc1", "cytotoxicity": "8.6%"}, {"smiles": "CCc1cc(-c2[nH]ncc2-c2ccc3c(c2)OCO3)c(O)cc1O", "cytotoxicity": "64.9% (active)"}, {"smiles": "CCOC(=O)N1CCC(=C2c3ccc(Cl)cc3CCc3cccnc32)CC1", "cytotoxicity": "90.6% (active)"}, {"smiles": "O=C(Oc1cccc2c(OC(=O)N3CCOCC3)cccc12)N1CCOCC1", "cytotoxicity": "6.1%"}, {"smiles": "Cc1ccc(NC(=O)NC2CCCCC2)cc1Cl", "cytotoxicity": "-4%"}, {"smiles": "O=S(=O)(Nc1ccc2c(c1)nc1n2CCN(Cc2ccccc2)C1)c1ccccc1", "cytotoxicity": "0.8%"}, {"smiles": "Nc1c(S(=O)(=O)c2cccc(Cl)c2)c2nc3ccccc3nc2n1/N=C/c1ccc(O)c(O)c1", "cytotoxicity": "126% (active)"}]}]}
